Source: PubChem BioAssay
This is one part of a sample in which hits are shown more often than they occur.
CHX counter – counter-screen hit for Shiga toxin inhibitors, cycloheximide | cell reporter, cycloheximide protein synthesis inhibition counterscreen | max response, % | hit rate 12% among 300,000 | AID 2314; in the data active = max response mostly above about 13%, no sharp cut-off; inactive = mostly below about 14%; also: read at 38.3 µM for the half of the compounds with a filed dose; 0% is about no effect
TbPYK inhibitor – inhibitors of Trypanosoma brucei pyruvate kinase. Q57TT1. TbPYK enzyme, Kinase-Glo Plus ATP luminescence, 45 min. Potency, µM (top dose mostly 76.8 µM), for inactives: at the highest dose activity, negative = inhibition, actives largely listed as inhibitors. hit rate 0.12% among 410,000; also: potency is read from the fitted curve at half-maximal effect; % is scaled to controls: 0 for no effect and ±100 for the full control effect; nearly all actives have a fitted effect of over 50% in size
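Enzyme and substrate buffer are dispensed first and compound is pin-transferred. ADP at 130 uM final then starts the reaction, which runs 45 min at room temperature. Detection reagent is added for 10 min before luminescence is imaged.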
RE007 growth inh – less growth of the S. pombe RE007 Vpr strain. S. pombe RE007 Vpr strain, BacTiter-Glo ATP luminescence, 24 h. Potency, µM (doses to about 92.2 µM), for the others: top-dose activity change, negative = less growth, usual class: inhibitors. hit rate 0.21% among 360,000. AID 651644; active = well fitted falling curve with a large enough effect; inconclusive = small, poorly fitted or top-dose-only effect; inactive = no such curve, though single readings can be large or run the other way; also: potency is read from the fitted curve at half-maximal effect; % is scaled to controls: 0 for no effect and ±100 for the full control effect; nearly all actives have a fitted effect of over 50% in size
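Fission yeast RE007 carrying one integrated HIV-1 vpr copy, seeded at OD 0.01 in PMG+AL medium with 23 nL pinned compound. Grown 24 h at 30 degrees; viability read by BacTiter-Glo luminescence after 5 min.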
Shiga toxin inh – inhibitors of Shiga toxin in Vero cells; Vero cells, Shiga toxin protein synthesis inhibition reporter; inhibition, % at 38.7 µM; hit rate 9.2% among 290,000; in the data active = inhibition mostly above about 28%, no sharp cut-off; inactive = mostly below about 43%; also: 0% is about no effect
FBPA Giardia inh – inhibitors of Giardia lamblia fructose-1,6-bisphosphate aldolase; hit rate 0.71% among 290,000; A8B2U2; Potency, µM (series often up to 59.6 µM), inactives show at the top dose activity, negative = inhibition, usual class: inhibitors; purified Giardia FBPA; also: potency is read from the fitted curve at half-maximal effect; % is scaled to controls: 0 for no effect and ±100 for the full control effect; nearly all actives have a fitted effect of over 55% in size
Target sequence (A8B2U2 whole entry, looked up): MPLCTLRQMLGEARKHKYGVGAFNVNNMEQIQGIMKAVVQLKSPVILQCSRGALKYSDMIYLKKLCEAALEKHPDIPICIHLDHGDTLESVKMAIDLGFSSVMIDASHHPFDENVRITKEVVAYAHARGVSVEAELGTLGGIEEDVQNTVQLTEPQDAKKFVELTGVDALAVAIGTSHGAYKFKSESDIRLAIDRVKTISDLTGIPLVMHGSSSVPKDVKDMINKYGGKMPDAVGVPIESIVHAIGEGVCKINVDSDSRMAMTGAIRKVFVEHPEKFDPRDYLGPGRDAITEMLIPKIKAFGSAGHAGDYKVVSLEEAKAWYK
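Giardia FBPA (40 nM reagent) was preincubated 10 min at RT with compound (up to 57.5 uM final), then substrate plus GAPDH/TPI/NAD/arsenate coupling system with diaphorase/resazurin was added; resorufin fluorescence (525/598 nm) was read after 20 min.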
LmPK inh – inhibitors of Leishmania mexicana pyruvate kinase; purified LmPK, Kinase-Glo ATP luminescence, 1 h; Potency, µM (doses to about 57.5 µM), for the others: at the highest dose activity change, negative = inhibition, most hits filed as inhibitors; hit rate 0.37% among 290,000; AID 1721; also: potency is read from the fitted curve at half-maximal effect; % is scaled to controls: 0 for no effect and ±100 for the full control effect
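Purified LmPK (0.1 nM) converted ADP (0.1 mM) to ATP with PEP (0.5 mM) in imidazole buffer pH 7.2 with KCl and MgCl2, 1 h at room temperature. ATP was read by Kinase-Glo luminescence; data normalized to uninhibited and no-enzyme controls.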
* marks the source's active call; other numbers are inactive results; ? = inconclusive; . = no result given; [ ] = dose if it differs, or a comment. Unless noted, calls follow the shape of the dose curve; as a rule, active = well fitted curve in the direction sought with a large enough effect; inconclusive = small, poorly fitted or top-dose-only effect, or another doubt; inactive = no such curve, though single readings can be large; an effect the other way counts as inactive or inconclusive.

SMILES	CHX counter	TbPYK inhibitor	RE007 growth inh	Shiga toxin inh	FBPA Giardia inh	LmPK inh
Cc1noc(C)c1-c1ccc2ncnc(NCc3ccco3)c2c1	2.9	.	.	-4.8	1.0%	.
N#C/C(=C\c1c[nH]c2ccccc12)C(=O)NC1CC1	56.3*	2.0%	50.4%	36.3*	-7.0%	-1.4%
O=C(NNC(=O)c1ccc(NC(=O)C2CC2)cc1)c1ccc(F)cc1	6.4	-1.3%	-9.0%	-5.3	.	-8.6%
NCC(=O)N[C@@H](CCCN=C(N)N)C(=O)NCC(=O)N[C@@H](CC(=O)O)C(=O)N[C@@H](CO)C(=O)N1CCC[C@H]1C(=O)O	-7.1	.	.	-6.6	0.9%	.
COc1cc(NC(=O)CCc2c(C)nn(-c3ccc(N4CCOCC4)nn3)c2C)cc(OC)c1OC	1.6	2.6%	11.8%	1.8	1.8%	-1.3%
CCC(NC(=O)Nc1cc(Cl)ccc1OC)c1c(-n2cccc2)sc2c1CCN(C)C2 (stereo not given)	.	-10.8%	.	.	.	.
CCc1ccc(N(C(=O)c2csnn2)C(C(=O)NC(C)(C)C)c2ccccn2)cc1 (stereo not given)	29.4*	-8.8%	-5.3%	76.0*	2.0%	-13.5%
Cn1cccc1CNC(=O)Nc1ccccc1	42.7*	-2.7%	20.8%	52.4*	-9.0%	-22.4%
COc1cccc(C(=O)Nc2ncc3c(n2)CC(C)CC3=O)c1 (stereo not given)	39.7*	6.0%	-8.1%	71.2*	13.6%	-8.8%
C=C1CCN(C(C)C(=O)OCc2cccc(C)c2)S(=O)(=O)c2ccccc21 (stereo not given)	-7.8	.	.	8.4	-8.3%	.
C/C(=N\Nc1nc(C)cc(-c2ccccc2)n1)c1cccc(N)c1	16.4*	2.2%	-4.1%	23.0*	-17.6%	-13.7%
Cc1ccc(NC(=O)OCc2cccs2)cc1	21.6*	.	.	80.7*	2.0%	-4.9%
CC(C)NC(=O)c1ccc(COCC(F)(F)C(F)F)cc1	21.8	-1.2%	12.5%	19.2	-4.0%	-9.7%
Cc1ccc2nc(-c3ccc(SCC(=O)Nc4ccc5c(c4)OCCO5)nc3)[nH]c2c1	107.2*	4.3%	1.9%	81.3*	-5.7%	-1.8%
COc1ccc(-c2cnnc(N/N=C/c3ccc(O)cc3)n2)cc1	30.0	1.8%	-1.1%	30.8	4.4%	-2.4%
Cc1ccc(C)c(CN2CCCN(Cc3ccc(F)cc3)S2(=O)=O)c1	.	-1.9%[15.4 µM]	.	.	.	.
C/C(=N\Nc1nc(C)cc(-c2ccccc2)n1)c1ccc(O)cc1	20.7*	4.6%	9.9%	26.3*	16.8%	4.0%
CCC(O)(CC)C(=O)N=Nc1c(O)[nH]c2ccccc12	3.3	3.5%	5.9%	-17.2	0.1%	0.5%
CN1CCN(c2ccccc2NC(=O)c2ccc(OCc3ccccc3)cc2)CC1	-2.9	3.1%	-7.9%	-11.7	0.5%	6.0%
O=C(Nc1cccc(Br)c1)c1cc(S(=O)(=O)N2CCCCC2)c[nH]1	.	6.4%	.	.	.	.
Cc1noc(COc2ccccc2OCC(N)=O)n1	.	-6.3%	1.4%	.	.	.
Cc1cc(C(=O)OCC(=O)N2CCOCC2)c(C)n1-c1ccccc1	.	-8.0%	-4.9%	.	.	.
O=C(N/N=C\c1ccc(Oc2ccccc2)cc1)c1csnn1	46.5*	-7.4%	0.0%	97.2*	-6.3%	0.7%
Cc1ccc(-n2c(=O)c3c(cnn3C)n(CC(=O)Nc3ccc(C)cc3C)c2=O)cc1	.	0.5%	.	.	.	.
CN(C)CCN(C(=O)c1ccc(S(=O)(=O)N(C)c2ccccc2)cc1)c1nc2cc3c(cc2s1)OCCO3	22.0*	1.2%	?	61.5*	-7.7%	4.7%
SMILES	CHX counter	TbPYK inhibitor	RE007 growth inh	Shiga toxin inh	FBPA Giardia inh	LmPK inh
O=C(Cn1c(-c2ccccc2)c[n+]2ccsc12)c1ccc([N+](=O)[O-])cc1	20.9*	-8.9%	-5.4%	70.5*	-5.8%	-0.8%
O=C(NCc1ccccc1)c1ccco1	-2.1	-7.0%	-4.2%	4.4	4.6%	0.6%
N/C(=N\OC(=O)c1cccs1)c1cccc(Br)c1	39.3*	-5.4%	-26.9%	77.5*	-11.8%	15.8µM*
COc1ccc(CCNC(=O)c2cccc(C(=O)NCCc3ccc(OC)cc3)n2)cc1	.	-0.2%	24.1%	.	.	.
Cc1ccnc(SCc2cn3c(C)cccc3n2)n1	26.1*	-8.3%	-2.3%	59.2	-23.3%	-6.6%
CCOc1ccccc1Nc1nc(N)nc(CSc2nccc(C)n2)n1	-1.6	-1.6%	-4.5%	-12.2	-4.5%	4.5%
CCNc1nnc(-c2ccc(C)cc2)o1	42.4*	-6.2%	8.6%	106.7*	-0.9%	-1.9%
COc1ccc(C(=O)Nc2ccc3ccccc3c2)c(OC)c1	30.1*	-1.1%	?	85.7*	-4.9%	-6.8%
CCOc1ccc(-n2c(=O)c3c(C)c(C)sc3n(CC(=O)N3CCC(C)CC3)c2=O)cc1	.	-0.5%	.	.	.	.
CNC(=O)c1ccc(NC(=O)Nc2ccccc2)cc1	29.6*	-2.4%	-6.4%	49.9*	8.6%	-2.5%
COc1ccccc1OCc1cc(C(=O)NCc2ccc(N3CCCC3=O)cc2)no1	41.7*	12.6%	-2.6%	18.5	10.1%	1.9%
O=C(Nc1nc2ccc([N+](=O)[O-])cc2s1)c1ccco1	27.4*	.	.	44.2	3.6%	-16.3%
Cc1cc(C)n(C(=O)/C=C/c2cccs2)n1	28.6*	-5.7%	-16.2%	64.4*	0.1%	-10.2%
COc1ccc2cc(-c3ccsc3)ncc2c1	.	-4.3%	-13.7%	.	.	.
COc1ccc(Nc2cccc(Cl)c2)c(C(=O)O)c1	12.8	-5.0%	-11.5%	69.9	-1.7%	0.0%
Cc1cc(NC(=O)CSc2ccccc2)no1	-0.7	-7.2%	6.1%	42.9	3.2%	-0.1%
O=C(NCc1ccccc1)c1noc2c1CCCCC2	45.6*	2.1%	-5.6%	83.6*	7.3%	-0.3%
CCCc1ccc(OCc2ccc(C(=O)NN)o2)c(OC)c1	22.2*	-0.7%	-8.6%	41.0*	3.1%	-0.1%
CCc1ccc(OC(=O)c2ccn(CC)n2)cc1	39.8*	6.4%	-10.5%	150.5*	20.5%	-14.9%
CCN(CC)CCOc1ccc(-c2nc3cc(Cl)ccc3s2)cc1	.	3.2%	.	.	.	.
CC(C)=CCC/C(C)=C/C=C/C1=CC2(C)CC1(C)C(/C=C(\C)CCC=C(C)C)CC2=O (stereo not given)	.	.	.	.	-1.0%[12.9 µM]	.
Cc1ccc(C2C(=O)c3ccccc3C2=O)cc1	18.5*	1.0%	16.3%	10.8	-21.6%	-7.5%
COc1ccc(NC(=O)CN2CCC(C)CC2)cc1	15.8*	2.2%	-5.5%	29.8*	5.5%	2.7%
Cc1[nH]c2ccccc2c1/C=C(\C#N)C(=O)NC(C)c1ccccc1 (stereo not given)	-2.9	-5.4%	-12.0%	-5.3	0.1%	-3.4%
COc1ccc(-c2cc(C(=O)NCc3cccs3)no2)cc1	23.2*	2.9%	-2.3%	60.2*	5.0%	2.3%
